# Results from PubChem BioAssay (EPA / NIEHS).
# “And” between values parts separate entries of the source, which are not always exact repeats. Equal entries are not always repeated. Records with an inconclusive call do not appear. The source made the active and inactive calls. The calls were made as follows: active = hit-call score of the fitted dose curve at least 0.9, where 1 is the maximum; inconclusive = response in the unintended direction; inactive = score below 0.9.
# Tests used:
# [1] = ACEA_AR_agonist_AUC_viability: ACEA Biosciences xCELLigence Real-Time Cell Analysis on Androgen Receptor Agonism for Viability (AID 2283775);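 as to AC50: viability read 80 hours after compound addition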
# Method in brief: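 22Rv1 cells; impedance growth kinetics; 8-pt 1:4 dilutions from 100 uM top final, ≤0.5% DMSO; n = 2; 80 h read; AUC viability, loss-of-signal vs DMSO.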
# [2] = ACEA_AR_antagonist_AUC_viability: ACEA Biosciences xCELLigence Real-Time Cell Analysis on Androgen Receptor Antagonism for Viability (AID 2283776);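 also: 22Rv1 human prostate cancer cells growing on impedance electrode plates; area under impedance growth curve at 80 h after dosing as viability; hits lower the growth signal relative to DMSO meaning cytotoxicity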
# Method in brief: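 Impedance read-out (RT-CES): area under growth curve at 80 h post-dose, loss of signal scored vs DMSO baseline. 22Rv1 cells; 8-pt 1:4 series, top 100 uM final, ≤0.5% DMSO; biological duplicate.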
# [3] = ArunA_CellTiter_hNP: Viability Assessment in the ArunA Biomedical's Oris Neural Crest (hNC) Cell Migration Assay (AID 2283753)
# Method in brief: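 Viability read with CellTiter 96 Aqueous One after 72 h chemical exposure of human hNP1 neuroprogenitors, which were plated on Matrigel in LIF/bFGF medium 16 h beforehand. Endpoint fitted in positive direction relative to DMSO.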
# [4] = ArunA_Migration_hNC: ArunA Biomedical's Oris Neural Crest (hNC) Cell Migration Assay (AID 2283755)
# Method in brief: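 Calcein-AM fluorescence (ex494 nm/em 517 nm) in the stopper-defined detection zone quantifies migration of hNC cells after 72 h chemical exposure; 60,000 cells/well plated on Matrigel with LIF and bFGF, 16 h pre-incubation. DMSO baseline.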
# [5] = ArunA_NOG_NeuriteLength: ArunA Biomedical's Neurite Outgrowth (NOG) Assay for Neurite Length (AID 2283757)
# Method in brief: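 Total neurite length per neuron, from traced βIII-tubulin-labelled processes longer than 10 um on viable Hoechst-gated cells, was scored as decrease from DMSO. Cells were hESC (H9)-derived neurons given 48 h chemical exposure immediately after seeding.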
# [6] = ArunA_NOG_NeuritesPerNeuron: ArunA Biomedical's Neurite Outgrowth (NOG) Assay for Neurites Per Neuron (AID 2283758)
# Method in brief: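 Differentiated human H9-derived neurons exposed to chemicals for 48 h from seeding, then stained with Hoechst and βIII-tubulin/DyLight 488. Automated imaging counted neurites (processes >10 um) per valid neuron; loss of signal versus DMSO scored.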
# [7] = target: Luciferin 4-monooxygenase (Photinus pyralis) (UniProt P08659); test: CCTE_Simmons_QuantiLum_inhib_2: CCTE's Firefly Luciferase Inhibition Assay, Simmons Lab (AID 2283767);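 as to AC50: potency for inhibitors that lower luciferase luminescence relative to DMSO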
# Method in brief: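 First, 5 ng purified luciferase in phosphate buffer with BSA is dispensed per well. Next, test chemicals (5 nM to 87.5 uM final, 0.5% DMSO) are added and incubated 30 min at 37C in darkness. Finally, luciferin reagent is injected and luminescence read kinetically.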
# [8] = system: chicken Androgen Receptor (AR), gene 422165; test: ATG_chAR_XSP1: Attagene TRANS-FACTORIAL Multi-Species (XSP1) HepG2 Assay for chicken Androgen Receptor (AR) (AID 2283768)
# Method in brief: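 Reporter mRNA read by RT-PCR with fluorescent labelling and capillary electrophoresis 24 h after chemical dosing of transiently transfected HepG2 cells. Chicken AR-Gal4 chimera, partially stimulated with 3 nM 6-alpha-fluorotestosterone; activity fitted upward relative to DMSO.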
# [9] = system: frog Androgen Receptor (AR), gene 399456; test: ATG_frAR_XSP1: Attagene TRANS-FACTORIAL Multi-Species (XSP1) HepG2 Assay for frog Androgen Receptor (AR) (AID 2283770)
# Protocol: ATG_XSP1_multi-species_TRANS is a cell-based, multiplexed assay created by modifying the existing Attagene TRANS-FACTORIAL system to include a panel of nuclear receptors from some or all the following species: human (Homo sapiens), mouse (Mus musculus), frog (Xenopus laevis), zebrafish (Danio rerio), chicken (Gallus gallus), and turtle (Chrysemys picta). The ECOTOX-FACTORIAL format uses HepG2, a human liver cell line, with measurements taken at 24 hours after chemical dosing in a 24-well plate. Xsp1 included 3 nM 6-alpha-fluorotestosterone to partially stimulate the androgen receptor.ATG_frAR_XSP1 is one of 29 assay components measured or calculated from the ATG_XSP1_multi-species_TRANS assay. It is designed to make measurements of mRNA induction, a form of inducible reporter, as detected with fluorescence intensity signals by Reverse transcription polymerase chain reaction (RT-PCR) and Capillary electrophoresis technology.The assay endpoint ATG_frAR_XSP1 was analyzed in the positive analysis fitting direction relative to DMSO as the negative control and baseline of activity. […] Furthermore, this assay endpoint can be referred to as a primary readout, because this assay has produced multiple assay endpoints where this one serves a reporter gene function. […]
# [10] = system: zebrafish Androgen Receptor (AR), gene 100005148; test: ATG_zfAR_XSP1: Attagene TRANS-FACTORIAL Multi-Species (XSP1) HepG2 Assay for zebrafish Androgen Receptor (AR) (AID 2283771)
# Method in brief: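 Gain-of-signal versus DMSO was measured as reporter transcripts quantified by RT-PCR, fluorescent labelling and capillary electrophoresis after 24 h chemical exposure. The cells were HepG2 expressing a chimeric zebrafish AR-GAL4, co-stimulated with 3 nM 6-alpha-fluorotestosterone.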
# [11] = system: zebrafish Estrogen Receptor (ESR2B), gene 317733; test: ATG_zfER2b_XSP1: Attagene TRANS-FACTORIAL Multi-Species (XSP1) HepG2 Assay for zebrafish Estrogen Receptor (ESR2B) (AID 2283773)
# Method in brief: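 Medium contained 3 nM 6-alpha-fluorotestosterone. Reporter mRNA induction by exogenous zebrafish ER2b-Gal4 chimera was read 24 h post-dose in transiently transfected HepG2 cells, using RT-PCR, fluorescent labelling, HpaI digestion and capillary electrophoresis.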
# [12] = system: frog Estrogen Receptor (ESR2), gene 100174814; test: ATG_frER2_XSP1: Attagene TRANS-FACTORIAL Multi-Species (XSP1) HepG2 Assay for frog Estrogen Receptor (ESR2) (AID 2283774)
# Method in brief: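 Reporter mRNA from a multiplexed TRANS system, measured by RT-PCR with fluorescent labelling and capillary electrophoresis, 24 hours after chemical exposure. Human HepG2 liver cells carried exogenous frog ER-Gal4 chimera; medium included 3 nM 6-alpha-fluorotestosterone; increases versus DMSO analysed.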
# [13] = system: frog Estrogen Receptor (ESR1), gene 398734; test: ATG_frER1_XSP1: Attagene TRANS-FACTORIAL Multi-Species (XSP1) HepG2 Assay for frog Estrogen Receptor (ESR1) (AID 2283777)
# Method in brief: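 HepG2 cells transiently transfected with GAL4-UAS reporter units and frog ER–Gal4 chimera were dosed for 24 h with 3 nM 6-alpha-fluorotestosterone present. Reporter mRNA was measured by RT-PCR and capillary electrophoresis; gain of signal fitted versus DMSO.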
# [14] = system: zebrafish Estrogen Receptor (ESR2A), gene 317734; test: ATG_zfER2a_XSP1: Attagene TRANS-FACTORIAL Multi-Species (XSP1) HepG2 Assay for zebrafish Estrogen Receptor (ESR2A) (AID 2283778)
# Method in brief: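 Reporter transcripts were quantified by RT-PCR, 6-FAM labelling, HpaI digestion and capillary electrophoresis after 24 h dosing. The cells were HepG2 transiently carrying a zebrafish ER2a–Gal4 construct plus multiplexed UAS reporters; medium contained 3 nM 6-alpha-fluorotestosterone.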
# [15] = ArunA_CellTiter_hNC: Viability Assessment in the ArunA Biomedical's Oris Neural Crest (hNC) Cell Migration Assay (AID 2283752)
# Method in brief: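 Seed 60,000 hNC cells per well onto Matrigel in basal growth medium containing LIF and bFGF. Incubate 16 h at 37C. Replace with test medium containing chemical for 72 h, then assess viability by CellTiter Aqueous One.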
# [16] = ArunA_Migration_hNP: ArunA Biomedical's Oris Neuroprogenitor (hNP) Cell Migration Assay (AID 2283754)
# Method in brief: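 Readout is calcein-AM fluorescence (ex494/em517) of cells migrating into the detection zone, relative to DMSO. hNP1 cells (H9-derived) grown on Matrigel behind stoppers 16 h, then stoppers pulled and chemical applied 72 h; cytochalasin D as control.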
# [17] = ArunA_NOG_NucleusCount: ArunA Biomedical's Neurite Outgrowth (NOG) Assay for Nucleus Count (AID 2283756)
# Method in brief: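 Viable neuron count, from Hoechst nuclei passing size and intensity gates, imaged at 20x on differentiated H9-derived human neurons. Exposure lasted 48 h from seeding; activity was scored relative to DMSO.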
# [18] = ArunA_NOG_BranchPointsPerNeurite: ArunA Biomedical's Neurite Outgrowth (NOG) Assay for Branch Points Per Neurite (AID 2283759)
# Method in brief: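 Automated image analysis traced neurites (processes >10 um) from valid cell bodies after Hoechst and βIII-tubulin staining. hNN cells from H9 embryonic stem cells, 48 h exposure. Fitted bidirectionally against DMSO.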
# [19] = system: Thyroperoxidase (TPO), gene 445522; test: CCTE_Simmons_GUA_TPO: CCTE's Guaiacol Assay for Thyroperoxidase (TPO) Inhibition, Simmons Lab (AID 2283750)
# Method in brief: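 Porcine thyroid microsomes (25 ug) in 200mM potassium phosphate, preincubated 30 s at 37C with compound (8 concentrations, 5 nM–87.5 uM) and 35mM guaiacol; 1mM H2O2 starts reaction. Absorbance change at 450nm over first 80 s; loss of signal versus DMSO, three replicates.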
# [20] = target: zebrafish Estrogen Receptor (ESR1), esr1 (gene 259252) (UniProt P57717); test: ATG_zfER1_XSP1: Attagene TRANS-FACTORIAL Multi-Species (XSP1) HepG2 Assay for zebrafish Estrogen Receptor (ESR1) (AID 2283772)
# Method in brief: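 Transfect HepG2 with GAL4-UAS multi-reporter constructs; treat 24 h (medium carries 3 nM 6-alpha-fluorotestosterone); extract RNA, reverse-transcribe, PCR-amplify, FAM-label, digest with HpaI; resolve by capillary electrophoresis and compare against DMSO baseline.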
# Sequence of Luciferin 4-monooxygenase (Photinus pyralis) (P08659 whole entry, looked up): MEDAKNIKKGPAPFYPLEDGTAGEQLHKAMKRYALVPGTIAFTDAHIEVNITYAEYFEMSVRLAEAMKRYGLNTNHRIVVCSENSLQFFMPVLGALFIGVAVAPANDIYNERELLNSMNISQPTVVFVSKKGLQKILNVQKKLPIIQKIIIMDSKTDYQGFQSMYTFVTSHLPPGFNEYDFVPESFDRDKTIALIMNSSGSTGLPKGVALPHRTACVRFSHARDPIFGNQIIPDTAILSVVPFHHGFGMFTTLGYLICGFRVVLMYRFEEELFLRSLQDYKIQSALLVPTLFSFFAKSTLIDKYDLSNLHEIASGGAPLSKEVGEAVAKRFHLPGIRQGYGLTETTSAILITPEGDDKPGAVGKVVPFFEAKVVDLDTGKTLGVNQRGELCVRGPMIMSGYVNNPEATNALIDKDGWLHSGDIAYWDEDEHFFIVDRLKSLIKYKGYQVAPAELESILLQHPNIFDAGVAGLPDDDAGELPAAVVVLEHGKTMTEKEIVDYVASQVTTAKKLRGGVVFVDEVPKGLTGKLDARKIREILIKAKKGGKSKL
# Sequence of zebrafish Estrogen Receptor (ESR1), esr1 (gene 259252) (P57717 whole entry, looked up, the tested form may be a part): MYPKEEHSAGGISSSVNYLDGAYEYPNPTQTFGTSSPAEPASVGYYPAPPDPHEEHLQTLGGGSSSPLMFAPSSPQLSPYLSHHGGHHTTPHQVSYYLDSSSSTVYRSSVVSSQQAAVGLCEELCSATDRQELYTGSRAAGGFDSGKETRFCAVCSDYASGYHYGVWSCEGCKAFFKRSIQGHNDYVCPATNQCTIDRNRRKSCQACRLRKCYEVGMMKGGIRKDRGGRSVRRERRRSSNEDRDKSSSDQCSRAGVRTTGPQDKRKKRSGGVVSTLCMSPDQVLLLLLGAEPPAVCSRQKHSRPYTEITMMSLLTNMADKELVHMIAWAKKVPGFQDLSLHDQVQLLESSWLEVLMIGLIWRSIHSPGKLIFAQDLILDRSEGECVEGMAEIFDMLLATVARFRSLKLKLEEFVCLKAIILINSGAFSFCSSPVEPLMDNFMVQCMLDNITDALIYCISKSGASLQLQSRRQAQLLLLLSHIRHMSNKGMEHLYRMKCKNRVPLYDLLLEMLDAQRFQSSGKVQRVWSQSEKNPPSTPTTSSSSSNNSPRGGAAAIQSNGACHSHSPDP
smiles,measurement,setting,value
O=CCCCC=O,AC50,[1],35.2 µM (active)
same,AC50,[2],23.3 µM (active)
CC(C)(c1cc(Br)c(O)c(Br)c1)c1cc(Br)c(O)c(Br)c1,outcome,[3],inactive
same,outcome,[4],inactive
same,outcome,[5],inactive
same,outcome,[6],inactive
same,outcome,[7],inactive
same,outcome,[8],inactive
same,outcome,[9],inactive
same,outcome,[10],inactive
same,outcome,[11],inactive
same,AC50,[12],11.8 µM (active)
same,AC50,[1],25 µM (active)
same,AC50,[2],24.3 µM (active)
same,outcome,[13],inactive
same,outcome,[14],inactive
Clc1cc(Cl)c2c(c1)N=C1CCCCCN1C2,outcome,[1],inactive
same,outcome,[2],inactive
CCCCCCCCOC(=O)c1cc(O)c(O)c(O)c1,outcome,[15],inactive
same,AC50,[3],6.65 µM (active) and 541 nM (active)
same,AC50,[16],1.02 µM (active) and 675 nM (active)
same,AC50,[4],120 nM (active) and 452 nM (active)
same,outcome,[17],inactive
same,outcome,[18],inactive
same,AC50,[7],31.5 µM (active)
same,AC50,[1],35.3 µM (active)
same,AC50,[2],13.5 µM (active)
Cc1occc1C(=O)Nc1ccc(C(=O)N2CCC(F)(F)/C(=C\C(=O)N3CCC(N4CCCCC4)CC3)c3ccccc32)cc1,AC50,[1],31.2 µM (active)
same,AC50,[2],41.1 µM (active)
CC(=O)N1CCN(c2ccc(OC[C@H]3CO[C@](Cn4ccnc4)(c4ccc(Cl)cc4Cl)O3)cc2)CC1,outcome,[7],inactive
same,AC50,[1],29.2 µM (active)
same,AC50,[2],32.4 µM (active)
CCCC(=O)OCCC(C)C,outcome,[1],inactive
C[C@]12CC[C@@H]3c4ccc(O)cc4CC[C@H]3[C@@H]1CC[C@H]2O,outcome,[7],inactive
same,AC50,[1],90.7 µM (active)
same,AC50,[2],84.1 µM (active)
Oc1ccc2ccccc2c1,AC50,[19],72.8 µM (active)
same,outcome,[2],inactive
Cc1c2ccccc2c(C)c2c1ccc1ccccc12,AC50,[19],146 µM (active)
same,outcome,[7],inactive
same,AC50,[8],8.7 µM (active)
same,AC50,[20],9.59 µM (active)
same,AC50,[11],16.9 µM (active)
same,AC50,[12],9 µM (active)
same,AC50,[1],50 µM (active)
same,AC50,[2],41.1 µM (active)
same,AC50,[13],5.91 µM (active)
same,AC50,[14],15.7 µM (active)
